In PubChem BioAssay (NCI):
This is part of a sample that, as a whole, favours compounds with a hit. Of some 83,000 tested, about 20% had one in any assay.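 Growth was measured after 48 h exposure to one concentration of compound in 96-well plates. Values under 10 count as active.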 A number with no mark means an inactive call. The source made the active and inactive calls.

Experiments:
Assay in all cases: NCI-60 one-dose screen, 48 h (100 = growth as untreated, 0 = no growth, -100 = all killed)
Conditions in all cases: 10 µM unless noted
SK-MEL-2 melanoma = system: SK-MEL-2 melanoma
EKVX NSCLC = system: EKVX NSCLC
SN12C renal = system: SN12C renal
UO-31 renal = system: UO-31 renal
TK-10 renal = system: TK-10 renal
ACHN renal = system: ACHN renal
CAKI-1 renal = system: CAKI-1 renal
A498 renal = system: A498 renal
CCRF-CEM leukemia = system: CCRF-CEM leukemia
MOLT-4 leukemia = system: MOLT-4 leukemia
SR leukemia = system: SR leukemia
RPMI-8226 leukemia = system: RPMI-8226 leukemia
OVCAR-8 ovarian = system: OVCAR-8 ovarian
OVCAR-5 ovarian = system: OVCAR-5 ovarian
OVCAR-4 ovarian = system: OVCAR-4 ovarian
SK-OV-3 ovarian = system: SK-OV-3 ovarian
IGROV1 ovarian = system: IGROV1 ovarian
OVCAR-3 ovarian = system: OVCAR-3 ovarian
HS 578T breast = system: HS 578T breast
NCI/ADR-RES ovarian = system: NCI/ADR-RES ovarian

Compound | growth (SK-MEL-2 melanoma) [%] | growth (EKVX NSCLC) [%] | growth (SN12C renal) [%] | growth (UO-31 renal) | growth (TK-10 renal) [%] | growth (ACHN renal) | growth (CAKI-1 renal) | growth (A498 renal) | growth (CCRF-CEM leukemia) | growth (MOLT-4 leukemia) | growth (SR leukemia) | growth (RPMI-8226 leukemia) | growth (OVCAR-8 ovarian) [%] | growth (OVCAR-5 ovarian) [%] | growth (OVCAR-4 ovarian) [%] | growth (SK-OV-3 ovarian) [%] | growth (IGROV1 ovarian) [%] | growth (OVCAR-3 ovarian) | growth (HS 578T breast) | growth (NCI/ADR-RES ovarian)
O=C(/C=C\c1ccc(O)c(O)c1)c1ccccc1O | 125 | 73.3 | 71.9 | 49.6% | 88.7 | 78.3% | 8.01% (active) | 98.9% | 14.7% | 49.1% | -13.3% (active) | 5.13% (active) | 69.4 | 103 | 74.9 | 97 | 46.3 | 73.8% | 91.8% | 74.3%
Nc1nc(N)c2c(n1)NC(c1cccc(Nc3ccnc4cc(C(F)(F)F)ccc34)c1)CC(c1ccc(Cl)cc1)=N2 (stereo not given) | 42.7 | 50.8 | 63.9 | 62.7% | 87.4 | 72.7% | 45.5% | 82% | 19.2% | 7.52% (active) | 3.26% (active) | -1.21% (active) | 62.4 | 105 | 60.1 | 64.9 | 52.9 | 26.6% | 62.1% | 54.4%
COc1ccc(-c2cn(Cc3ccc4c(Br)cc(Br)c(O)c4n3)nn2)cc1 | 101 | 84.2 | 100 | -92.3% (active) | 91.3 | -68.7% (active) | 61.6% | 99.6% | 73.9% | 87% | -23.1% (active) | 67.2% | 88.7 | 95.6 | 96.2 | 108 | 56.6 | 73.2% | 109% | 102%
COc1cc2c(c(OC)c1OC)CCC(c1cccc(C(=O)Nc3ccccc3Br)c1)O2 (stereo not given) | 87.8 | 90.1 | 85.4 | 67.3% | 87.5 | 86.2% | 95.4% | 56.6% | 86.1% | 50.4% | 75.6% | 83% | 80.1 | 90.6 | 85.3 | 81 | 89.2 | 100% | 86.2% | 99.2%
COc1ccc(S(=O)(=O)Oc2ccc(-c3sc4cc(OS(=O)(=O)c5ccc(OC)cc5)ccc4c3C(=O)c3ccc(OCCN4CCCCC4)cc3)cc2)cc1 | 119 | 97 | 99.9 | 80.7% | 95 | 101% | 94.1% | 105% | 97.7% | 89.3% | 102% | 109% | 108 | 95.7 | 97.7 | 95.9 | 99.3 | 100% | 107% | 110%
Oc1ccc(C2OCCO2)c2cccnc12 | 70.4 | 78.4 | 49.1 | 45% | 95.5 | 67.5% | 105% | 88.2% | 13.5% | 20.5% | 31.8% | 29.6% | 24.6 | 59.3 | 15.3 | 93.5 | 74.2 | 4.41% (active) | 76.4% | 27.5%
C=CCOC(=O)C1=C(C)N(CC)C(=O)N(CC)C1c1c(Cl)n(C)c2ccccc12 (stereo not given) | 95.6 | 75.5 | 89 | 64.6% | 94.1 | 56.9% | 32.8% | 82.5% | -9.42% (active) | 89.3% | 90.5% | 59.7% | 88 | 89.1 | 88.5 | 103 | 90.9 | 90% | 89.2% | 84.2%
O=C(O)c1nn(-c2ccc(Cl)cc2)nc1N1CCCC1 | 102 | 88.3 | 101 | 79.9% | 133 | 99.4% | 97.6% | 74.3% | 100% | 97.5% | 99% | 101% | 96 | 94.9 | 91.2 | 97.2 | 93 | 105% | 97% | 99.5%
COC(=O)c1nc(-c2ccc(C)cc2)oc1N1CCOCC1 | 106 | 92.8 | 93.1 | 83.7% | 81.6 | 102% | 90.3% | 77.4% | 85% | 80.8% | 80.3% | 88% | 107 | 88.1 | 109 | 94.9 | 89.5 | 107% | 108% | 96.7%
O=C(CSc1nnc(-c2ccc(Cl)c(Cl)c2)n1-c1ccccc1)Nc1ccc(C(=O)/C=C/c2ccc(Cl)cc2)cc1 | 78.6 | 88.3 | 89.4 | 66.2% | 93.3 | 98% | 74.2% | 82.5% | 83.7% | 80.5% | 76.6% | -11.4% (active) | 87.9 | 96.8 | 94.4 | 87.9 | 89.2 | 95.5% | 90.7% | 95.3%
O=C(/C=C/c1ccc(Cl)cc1)c1ccc(-n2cc(CN3CCN(c4cc5c(cc4F)c(=O)c(C(=O)O)cn5C4CC4)CC3)nn2)cc1 | 99.1 | 96.6 | 58.2 | 65.1% | 92.4 | 89.9% | 75.5% | 60.5% | 74.6% | 81.7% | 13.1% | 11.5% | 83.6 | 100 | 94.4 | 84.6 | 59 | 90.5% | 65.3% | 94.8%
COc1cccc(C2C3=C(COC3=O)N(CCO)c3cc4c(cc32)OCCO4)c1 (stereo not given) | 78.1 | 39.7 | 31 | 75% | 66.9 | 24.8% | 41.6% | -21.8% (active) | 11.5% | 11.8% | 9.73% (active) | 25.4% | 27.7 | 29.8 | 24.2 | 22.6 | 13.8 | -59.7% (active) | -5.22% (active) | -35.1% (active)
O=C1Nc2ccccc2/C1=C/c1cccn1CCCCCCn1c2ccccc2c(=O)c2ccccc21 | 86.3 | 65.3 | 93.6 | 56.2% | 78.7 | 89.7% | 72.6% | 103% | 49.8% | 50.9% | 80.8% | 25.3% | 47.5 | 82.2 | 53.8 | 87.2 | 88 | 64.9% | 96.3% | 71.8%
COc1cc(CNC(=O)CCCC/C=C/C(C)C)ccc1OCc1cn(-c2cccc([N+](=O)[O-])c2)nn1 | 88.4 | 95.1 | 89.5 | 74.7% | 105 | 81.7% | 79% | 78.9% | 90.2% | 86.6% | 78.4% | 65.9% | 76.9 | 107 | 94.2 | 93.6 | 89.4 | 105% | 90.8% | 81.8%
